Screening data from PubChem.
HT1080 IDH1KD tx – toxicity to HT-1080 IDH1 knockdown cells (counter line). HT-1080 IDH1 knockdown viability, ATP luminescence, 48 h. Potency, µM (doses to about 46.1 µM), hits mostly cytotoxic. 360,000 compounds, 2% hits
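Luminescent ATP read-out (CellTiter-Glo, 10 min at room temperature) after 48 h compound exposure at 37 °C gave viability of IDH1-knockdown HT-1080 cells. Activity was normalised to DMSO and cell-free wells, then fitted as concentration-response curves.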
KB-V1 MDR tox – kills drug-selected multidrug resistant KB-V1 cells. KB-V1 MDR cells viability, CellTiter-Glo, 72 h. Potency, µM (doses to about 46.1 µM), usual class: cytotoxic. 400,000 compounds, 3.4% hits; note: nearly all actives have a fitted effect of over 60% in size
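KB-V1, DMEM (no phenol red) + 10% FBS; cpd pin-transferred, titration series; 72 h, 37 degrees C; CellTiter-Glo, luminescence. Data normalized, curve-fit.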
HT1080-NT tox – kills 2HG-producing HT-1080-NT fibrosarcoma cells; AID 686970; 360,000 compounds, 1.6% hits; Potency, µM (highest dose often 46.1 µM), hits mostly cytotoxic; HT-1080-NT fibrosarcoma viability, CellTiter-Glo ATP luminescence, 48 h;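 note: NT is the 2HG producing partner of a matched IDH1 knockdown line; nearly all actives have a fitted effect of over 55% in size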
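Viability of the 2HG-overproducing fibrosarcoma line after 48 hours of compound exposure at 37 degrees C was determined by luminescence with CellTiter-Glo, and concentration-effect curves were then fitted and categorized.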
SW480 rerep – induces DNA re-replication in SW480 colon adenocarcinoma cells. SW480 DNA re-replication, Hoechst DNA content imaging, 48 h. Potency, µM (doses to about 46.1 µM), most hits filed as activators. 340,000 compounds, 1.8% hits; note: nearly all actives have a fitted effect of over 55% in size
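Readout is total intensity of Hoechst-stained nuclei, excited at 405 nm and collected at 500-530 nm. Compound treatment lasted 48 hr at 37 C in 5% CO2 before staining.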
KB-3-1 cytotox – KB-3-1 parental cell cytotoxicity. KB-3-1 viability, CellTiter-Glo ATP luminescence, 72 h. Potency, µM (highest dose often 46.1 µM), most hits filed as cytotoxic. 400,000 compounds, 1.4% hits; note: nearly all actives have a fitted effect of over 60% in size
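Screening of KB-3-1 cells (DMEM, 10% FBS, phenol-red free) ran from lowest to highest compound concentration; after 72 h at 37 °C viability was read luminescently and curves fitted.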
MCF10A rereplic – DNA re-replication induction in MCF 10a cells. 350,000 compounds, 2.9% hits. Potency, µM (top dose mostly 46.1 µM), usual class: activators. MCF 10A DNA re-replication, Hoechst nuclear intensity, 48 h; note: nearly all actives have a fitted effect of over 50% in size
A number is an active result; 0 = inactive; ? = inconclusive; - = no result shown; [ ] = remark or other dose. Rows were chosen to be rich in hits. Some 8% of all compounds tested hit in one or more screens of this group. Calls come from the whole dose curve; as a rule, active = well fitted curve in the direction sought with a large enough effect; inconclusive = small, poorly fitted or top-dose-only effect, or another doubt; inactive = no such curve, though single readings can be large; an effect the other way counts as inactive or inconclusive.

SMILES	HT1080 IDH1KD tx	KB-V1 MDR tox	HT1080-NT tox	SW480 rerep	KB-3-1 cytotox	MCF10A rereplic
Cc1cc(C(=O)Nc2ccc(C(C)C)cc2)c2c(C)nn(-c3ccccc3)c2n1	-	?	-	-	0	-
Cc1ccc(-c2nnn(CC(=O)Nc3ccc(S(=O)(=O)N4CCC(C)CC4)cc3)n2)cc1	12µM	?	23µM	0	0	0
CC1CCN(c2ccc(-c3cccc(NS(=O)(=O)c4cccs4)c3)nn2)CC1	-	0	-	-	0	-
COC(=O)c1cnn(-c2ccc(C(=O)Nc3ccc(C(C)=O)cc3)cc2)c1N	-	0	-	-	0	-
Cc1noc(C)c1COc1ccc(C(=O)N2CCN(S(=O)(=O)c3ccc(F)cc3)CC2)cc1	0	8.2µM	0	0	0	0
COc1ccc(C(=O)Nc2ccc3c4c(cccc24)CC3)cc1	?	13µM	0	0	0	0
COc1ccc(NC(=O)c2nc(C)c(C3(C)CC(c4ccccc4)=NO3)s2)cc1 (centres undefined)	?	?	?	4.6µM	4.6µM	3.7µM
CCc1ccc(NC(=O)c2ccccc2NC(=O)C2CCCO2)cc1 (centres undefined)	0	6.51µM	0	0	0	0
COc1cc([C@H]2c3cc4c(cc3[C@@H](O[C@H]3O[C@H]5CO[C@@H](C)O[C@H]5[C@@H](O)[C@@H]3O)[C@@H]3COC(=O)[C@H]23)OCO4)cc(OC)c1O	-	-	-	1.5µM	-	?
O=C1CC(Sc2nnc(-c3ccccc3)o2)C(=O)N1c1ccccc1 (centres undefined)	0	0	0	7.31µM	0	5.8µM
COc1ccc(CN(C)CC(=O)Nc2sc3c(c2C#N)CCC3)cc1OC	0	0	0	11.6µM	0	?
CC(=Nc1ccccc1)C1=C(O)C(CC(C)C)NC1=O (centres undefined)	0	23.1µM	0	0	0	0
Cc1ccc(NC(=O)COC(=O)CN2C(=O)COc3ccccc32)cc1	0	0	0	0[9.22 µM]	0	0
CC1CCN(C(=O)COC(=O)c2ccc([N+](=O)[O-])o2)CC1	0	?	0	21µM	0	0
CCC(=O)Nc1nc2ccccc2n1CCN1CCOCC1	0	?	0	0	?	0
O=C(CCC1N=C2c3ccccc3N=C(SCc3ccc(F)cc3)N2C1=O)NCCc1ccccc1 (centres undefined)	-	0	-	-	0	-
COc1ccc(S(=O)(=O)c2cn(Cc3ccccc3)c3cc(N4CCCC4)c(F)cc3c2=O)cc1	-	0	-	-	0	-
CC(/C=N/n1c(C2CCCCC2)n[nH]c1=S)=C\c1ccccc1	0	0	0	?	0	21µM
COc1cc2nc(CN(C)Cc3ccc(SC)cc3)[nH]c(=O)c2cc1OC	0	?	0	0	0	0
Cc1nnsc1C(=O)Oc1ccc(Cl)cc1	-	0	-	-	0	-
Cc1ccc2c(c1)c1c(c(=O)n(-c3ccccc3C)c(=O)n1CC(=O)NCCC1=CCCCC1)n2C	-	0	-	-	0	-
CN(CCC#N)c1ccc(C=C(C#N)c2ccc(Br)cc2)cc1	?	16µM	0	-	0	-
CNCc1ccccc1Sc1ccc(O)c(O)c1	?	23µM	0	?	0	?
CNc1cc(-n2nc(C)cc2-c2ccccc2)ncn1	0	0	0	0	0	0
CCCCCCCC/C=C\CCCCCCCCN	-	-	-	0	-	0
SMILES	HT1080 IDH1KD tx	KB-V1 MDR tox	HT1080-NT tox	SW480 rerep	KB-3-1 cytotox	MCF10A rereplic
COc1ccc(-n2ncc(N(C)n3cccc3)c(Cl)c2=O)cc1	0	0	0	0	0	0
CCOc1ccc(NC(=O)CN(C)C(=O)c2cccnc2Sc2ccc(C)cc2C)cc1OCC	0	16µM	0	0	0	0
CCC(Sc1nc2c(sc3ccccc32)c(=O)n1CCc1ccc(OC)c(OC)c1)C(=O)N(CC)CC (centres undefined)	-	0	-	-	0	-
CC(Oc1ccc2oc3ccccc3c2c1)C(=O)NC12CC3CC(CC(C3)C1)C2 (centres undefined)	0	0	0	?	0	16µM
O=C(Nc1ccc(Cl)c(Cl)c1)N[C@@H]1CC[C@@H](CCn2cc(C3CCCCC3)nn2)O[C@@H]1CO	23µM	0	21µM	-	?	-
CCN(CC)c1ccc(/C=C/c2cc(-c3ccccc3)c3ccccc3n2)cc1	0	0	0	14.6µM	0	?
Oc1c(Br)cc(Br)cc1CNc1cnc2ccccc2c1	0	0	0	0	0	23.1µM
Cc1cc(=O)[nH]c2ccc(Cc3ccccc3)cc12	0	9.2µM	0	0	?	?
N#Cc1c(C(F)(F)F)cc(-c2ccc(Cl)cc2)[nH]c1=O	?	0	?	?	0	4.6µM
CCc1cc(C(=O)N2CCc3c([nH]c4ccccc34)C2c2ccc(OC)cc2F)no1 (centres undefined)	0	?	?	?	5.8µM	?
O/N=C/c1ccccc1OCc1ccc(Cl)cc1	?	0	0	0	0	?
O=C(CNC(=O)c1ccccc1Cl)OCc1cc(=O)n2ccsc2n1	-	0	-	-	0	-
C[C@@H](NC(=O)c1coc(=O)c(Br)c1)c1ccccc1	8.2µM	?	9.2µM	?	12µM	?
COc1cc(C2C(C#N)=C(N)N(Nc3ccccc3)C3=C2C(=O)CC(C)(C)C3)ccc1OCc1cccc(F)c1 (centres undefined)	?	0	?	?	0	?
COc1ccccc1N(Cc1ccccc1)S(=O)(=O)c1cccc(C(=O)Nc2cc(C)ccn2)c1	?	0	0	0	16µM	0
COc1ccc(C(NC(=O)C2CCN(CCCOc3ccccc3)CC2)c2ccccn2)cc1 (centres undefined)	0	0	0	-	0	-
CCOC(=O)c1cnn(CCOC(=O)c2ccc(OC)cc2)c1NC(=O)c1ccc(OC)cc1	0	?	0	0	0	0
CCN(c1cccc(C)c1)S(=O)(=O)c1ccc2c(c1)CCN2C(C)=O	?	23µM	?	?	?	?
CCNc1nc(NCc2ccccc2)nc(SCC(N)=O)n1	0	0	0	?	0	0
Cn1ncc([N+](=O)[O-])c1C(=O)Nc1ccc(Cl)cc1	0	0	0	0	0	?
CCN(c1cccc(C)c1)S(=O)(=O)c1ccc2[nH]cc(C(=O)NCCCOC)c(=O)c2c1	-	?	-	-	0	-
O=C(Nc1cccc(-c2nc3ncccc3o2)c1)c1ccc(-c2cccc(Cl)c2Cl)o1	-	6.51µM	-	-	0	-
CC(=O)Nc1ccc(S(=O)(=O)N2CCN(CC(O)COc3ccc4ccccc4c3)CC2)cc1 (centres undefined)	?	?	0.71µM	0	0	0
CCOC(=O)c1c(C)[nH]c(C)c1S(=O)(=O)N1CCCC(C(=O)NCc2cccc(OC)c2)C1 (centres undefined)	-	0	-	-	0	-
Cc1ccc(OCC(=O)NCC2(N(C)C)CCCCC2)cc1C	-	0	-	-	0	-
Cc1ccc(-c2nc(-c3cc4cc(Cl)ccc4oc3=O)sc2C)cc1	-	0	-	-	?	-
